# Tested on: VDR:RXRa (NR concentration 270 nM, RXRa partner concentration 90 nM)
# Test: PBM binding z-score (relative to random genomic background probes); higher = stronger binding; sequences stand for … in GC…GCGATTGACAGCGTAGAATGAAGG
# Procedure: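 Protein-binding microarray (Agilent 4x180K custom design, double-stranded 60-nt probes: 5' GC cap, 34-nt variable region, 24-nt constant primer region; full probe sequence given). Purified or IVT nuclear receptor:RXRα heterodimers (3:1 NR:RXRα, mostly 270:90 nM) or homodimers were incubated for 1 h in PBS with 2% milk and no ligand, then detected with Alexa488 antibodies. Fluorescence from o1-orientation probes (~5 replicates averaged) was converted to z-scores against 500 random hg19 background probes. Variable regions are seed direct-repeat (DR0–DR5) sites, all their single-nucleotide variants and half-site ablations.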
row,Sequence,PBM binding z-score
1,AGTCATAGTTCATCTAGGTAACGTAAGATATGCT,2.54
2,CCCACTGGGGCATAAGGTTACCATAAGCCAGCCC,-0.113
3,GCTCGGAGGACAAGGTCAGAGCCTTGTCCGTAGA,1.43
4,ACTTACGGGTCAACGAGGTTATTGCACGCGTATA,8.05
5,TTATCAAGGTGAAGGTCGTTGATCCCTCTGTAGA,1.55
6,GCAGACAGGTGAAACACAGGTAACTCAGGGTGGC,-0.244
7,CAGCCTAGGTCAGGGCCAGTTTAGGAGGAACGTT,0.723
8,CTCGAAAGTTCGTGCTCAGGTGAGTATACCAAAC,1.71
9,CCGACTGGGGGAAGGTTACCATAACGCACAGCCA,0.558
10,GTTTGTAGATCAAGGTTAAGAAAGACTAAGCTAA,1.03
11,AGAATCAGGTTATTAAGATCAGGGAATTGCGGTC,1.08
12,TCTCTGAGGACACGAAAGGTCAGAGCTCGACATC,3.54
13,AATACAGGGTCATCGTATGCCAGAGTACGCACAG,5.08
14,TTACCAAGGTAAAGGTCGTTGATCCCTCTGTAGA,2.34
15,CCTTACGGGTCACGAGGTTATAGCCCGACGAGCG,5.11
16,ATACCAAGGTGATCGTGAGGTCGTTAATACTAAC,3.1
17,AGAATGAGGTTATACGTAGACCAGGGAAGAAAGT,1.18
18,ATCGAAAGGTCTTGAGGTGAGTATACAGAAAGGC,0.496
19,ATCGAAAGGTCGAGCTGAGTATAGAGAAAGGGAA,2.53
20,CCTATTTGGTCAAGGTCACACACGCTATAGGTAC,4.18

row,Sequence,PBM binding z-score
1,ATCTCTAGCTAACCAAGTTCAGTGAATGCCGAAC,1.42
2,CCTACTGGGCCACGCAAGGTCATTGATTCAGTGA,3.62
3,TAGCCTAGGTCATTCAGGGGCCAGGATAGAAAGC,2.94
4,TCTGCTAGGTCAACGATGGGCAGCTAATCTGCTA,0.993
5,CGTCAAAGTTCAAGGTAACGTAGCAGAAAGCAGC,3.6
6,TCACATAGGTAAAAGGTGAAAGTCGGTGTGGTAA,1.8
7,CATACAGGGTCAGCTAGGCGAGAGTAGGGACGGC,2.57
8,TCATAAAGGTAAACAGGTGAAAGTCCGTAAGTTA,1.64
9,GCAGACAGGTGAAACGCAGGTAACTCAAGGTGGC,-0.431
10,TCATATAGGTAATACAGCTGAAAGTCGGCATCTA,0.891
11,CCTATTAGTTGACCACAAGGGCAACCGAAGCTCG,0.807
12,CAAACTAGGTCGAAGGTCAAAGTCGAGCCAACCA,4.45
13,ATATGTAGGTTAGCTGGGGTCAATCAGACTAGGC,5.46
14,TCTCGGAGGACACGAAGCTCAGAGCTTTCCAGAG,-0.415
15,TCTTGTAGAGCAAAGGTTAAGAAAGCCGAAGCCT,0.679
16,CCTAATGGGCCAAAAAGGTCATTGATGCCGATAA,5.11
17,CTCGAATGGTCGGTTGAGGTGAGTATACGGATAA,-0.211
18,AATACAGGGTCACTAGGCCACAGTAGGTACGAAT,4.27
19,AGAATGAGGTTAAGATGAGGGAAACAGAATACAT,1.43
20,AGAACGAGGGCTATGAGTTGATAGCACGGGTGGC,0.114

# Source: the supplement of paper PMC6555819
